SMILES strings stand for the structures. The whole screen tested about 2,100 compounds, of which about 260 (12%) were called active. Not shown: some 58% with an inconclusive outcome. Calls come from the whole dose curve; as a rule, active = well fitted cell-killing curve with a large enough effect; inconclusive = small, poorly fitted or top-dose-only effect, or effect the other way; inactive = flat fitted curve, though single readings scatter. The list shows a part of the results.
Potency is the fitted concentration of half-maximal effect.

The assay in a line: Viability Counterscreen for Confirmatory qHTS for Inhibitors of ATXN expression. Note: nearly all actives have a fitted effect of over 50% in size. As to conditions: HEK-293 ATXN2-luc cells viability, CellTiter-Fluor, 24 h; activity change, negative = cytotoxicity: at the top concentration. The source says: PI: Daniel Scoles Ph.D. University of Utah School of Medicine, Salt Lake City, Utah MLPCN Grant: NS073009 Spinocerebellar ataxia type 2 (SCA2) is a multisystem neurodegenerative disease caused by a dominantly acting mutation leading to expansion of a polyQ domain in the ataxin-2 protein (ATXN2). SCA2 patients develop progressive ataxia and later lose function in other neuronal systems. Prominent parkinsonian signs develop in some patients. Like many neurodegenerative disorders, no symptomatic or disease-modifying treatments are known. The primary objective of the proposed research is to identify compounds inhibiting ATXN2 expression and to test them for efficacy in SCA2 mouse models. We have developed a cell-based assay paired with an in vivo mouse model using identical luciferase expression constructs. This approach takes advantage of an ATXN2-luciferase transgene, with the luciferase gene flanked by the upstream and downstream portions of the ATXN2 gene. Here we describe a 5-7 dose quantitative high thoroughput screen (qHTS) for compounds lowering ATXN2 expression. We screened the NIH Molecular Libraries Small Molecule Repository (MLSMR) and NCGC's mechanistically annotated (MIPE) and drug repurposing (NPC) collections of compounds for lowering expression of an ATXN2-luciferase reporter in HEK-293 cells. The assay is a multiplexed cell viability assay to ensure target reduction in the absence of cytotoxicity. Secondary qHTS assays included a CMV-luciferase reporter expressed in HEK-293 cells as well as a biochemical assay using recombinant luciferase to detect inhibitors of the reporter enzyme. Compounds that inhibit ATXN2 expression but is not cytotoxic were selected for confirmatory and secondary screens.
PROTOCOL TABLE (as described by Inglese J, Shamu CE and Guy RK. 2007) SEQUENCE No. (e.g., 1, 2, 3, etc.); […] (e.g., Cells, Incubation, Reagent, etc.); VALUE; DESCRIPTION. 1; Cells; 4 uL; white, solid bottom, 1536-well Greiner assay plate. 2; Incubation; 2 hr; 37 degree C in 5% humidified CO2. 3; Compounds; 23 nL; Kalypsis pintool (Wako USA) equipped with a 1536-well pin head. 4; Incubation; 24 hr; 37 degree C in 5% humidified CO2. 5; Reagent; 1 uL; Gly-Phe-7-Amino-4-trifluoromethylcoumarin. 6; Incubation; 30 min; 37 degree C in 5% humidified CO2. 7; Detection; Fluorescence; ViewLux plate reader (PerkinElmer). 8; Reagent; 3 uL; SteadyGlo luciferase solution (Promega). 9; Incubation; 5 min; room temperature. 10; Detection; Luminescence; ViewLux plate reader (PerkinElmer). NOTES (numbers refer to Sequence numbers above) 1. S2 cells expressing ATXN2-luciferase reporter were suspended in phenol-red free DMEM and dispensed in assay plates using a Multidrop Combi dispenser (Thermo Fisher Scientific). Wells containing medium only were plated on each plate, and values were used to normalize (100% inhibition) in the luciferase and CellTiter-Fluor assays. 2. Assay plates were incubated. Evaporation was prevented by covering assay plates with metal lids containing holes to allow gas diffusion. 3. Compounds were added in a dose response manner with the final concentrations of 57, 11.4, 2.28, 0.46, 0.091, 0.018, 0.0037 uM. Vehicle-only plates, with DMSO being pin-transferred to columns 5-48, were inserted uniformly at the beginning and the end of each library to monitor and record any shifts in assay performance. 5. 125 uM Gly-Phe-7-Amino-4-trifluoromethylcoumarin (MP Biomedicals) working concentration was used at a final concentration of 25 uM. 7. To assess cell viability; the assay plates were read using the ViewLux high-throughput CCD imager (PerkinElmer), wherein single end-point fluorescence measurement was acquired (excitation 405/10; emission 540/25 nm). 8. Detection reagent SteadyGlo Luciferase (Promega) was added to the assay plate. 10. Luminescence is then measured on the ViewLux imager equipped with a clear emission filter using a 2 sec exposure. […]
For orientation: The purpose of a counterscreen is to sort out artefacts and off-target activity.
Take `Cc1cccc(C)c1-n1nnnc1C(c1cc2ccccc2o1)N1CCC(n2c(=O)[nH]c3ccccc32)CC1` (stereo not drawn): the Potency was 8.91 µM (active).
Same read-out and setting: the figure for `C#CCCC[C@@H]1OC(=O)CNC(=O)C([C@@H](C)CC)NC(=O)[C@@H]2CCCN2C(=O)C([C@@H](C)CC)OC(=O)[C@H](Cc2ccccc2)N(C)C(=O)[C@H](C(C)C)NC(=O)C1(C)C` (stereo partly drawn) is 22.4 µM (active).
With `CCn1c(O)c(/C=N/NC(=O)c2ccccc2)c(=O)n(CC)c1=S`, the “activity change, negative = cytotoxicity” value was -20.6% [at 57.5 µM] (inactive).
Still for that read-out and setting: the figure for `COC1C(O)C(C)OC(OC2C(Oc3cccc4c(O)c5c(=O)oc6ccc(C)c7c(=O)oc(c34)c5c67)OC(C)C(O)C2O)C1O` (stereo not drawn) is 9.42% (inactive).
On to `c1ccc2sc(N3CCNCC3)nc2c1`, for which the “activity change, negative = cytotoxicity” value was -9.18% [at 57.5 µM] (inactive).
Consider `COC(=O)c1nc(-c2ccc3c(n2)C(=O)C(N)=C(OC)C3=O)c(N)c(-c2ccc(OC)c(OC)c2O)c1C`, for which the Potency is 15.8 µM (active).
`COc1cccc2c1C(=O)c1c(O)c3c(c(O)c1C2=O)CC(O)(C(C)=NO)CC3OC1CC(N)C(O)C(C)O1` (stereo not drawn): the Potency was 17.8 µM (active).
Regarding `CCCCCn1c(=O)c(C(=O)NCc2ccccn2)c(O)c2ccccc21`, the “activity change, negative = cytotoxicity” value is -17.6% (inactive).
Regarding `C[C@]12CC[C@H](O)C[C@H]1CC[C@@H]1C2CC[C@]2(C)[C@@H](C3=CC(=O)OC3)[C@@H](O)C[C@]12O` (stereo partly drawn), the “activity change, negative = cytotoxicity” value was -28.4% (inactive).
Still for that read-out and setting: the figure for `CC(=O)OC1(C)CC(C)C(=O)C(C(O)CC2CC(=O)NC(=O)C2)C1` (stereo not drawn) is -36.1% (inactive); for `CCOC(=O)[C@]12Cc3ccsc3[C@H]1N(Cc1ccccc1)C(=O)c1ccccc12` it is -19.3% (inactive).
As for `NC(Cc1ccc(Cl)cc1)c1csc(Nc2ccccn2)n1` (stereo not drawn), the Potency was 25.1 µM (active).
Still for that read-out and setting: the figure for `CCCCCn1c(NC(=O)c2ccco2)c(C(=O)OCC)c2nc3ccccc3nc21` is 28.2 µM (active); for `O=c1[nH]c2ccccc2n1C1CCN(C(CCc2ccccc2)c2nnnn2C2CCCC2)CC1` (stereo not drawn) it is 22.4 µM (active).
Take `CCCCCCC(=O)N/N=C/c1c(O)n(CCCC)c(=S)[nH]c1=O`: the “activity change, negative = cytotoxicity” value is -27.8% [at 57.5 µM] (inactive).
As for `CCOC(=O)c1c(N)n(CCN2CCCCC2)c2nc3ccccc3nc12`, the “activity change, negative = cytotoxicity” value is 4.3% [at 57.5 µM] (inactive).
The same measure, in the same setting: the figure for `O=C(NN=Cc1ccc(N(CCCl)CCCl)cc1)c1cc(=O)[nH]c(=O)[nH]1` is -23.7% [at 57.5 µM] (inactive).
For the compound `C=CCCC[C@@H]1OC(=O)CNC(=O)C([C@@H](C)CC)NC(=O)[C@@H]2CCCN2C(=O)C([C@@H](C)CC)OC(=O)[C@H](Cc2ccccc2)N(C)C(=O)[C@H](C(C)C)NC(=O)C1(C)C` (stereo partly drawn), the Potency is 3.16 µM (active).
With `O=C(Nc1ccc(OC(=O)N2CCCCC2)cc1)N1CCOCC1`, the “activity change, negative = cytotoxicity” value is -9.64% [at 57.5 µM] (inactive).
Regarding `CCC1(OC(=O)CN)C(=O)OCc2c1cc1n(c2=O)Cc2cc3ccccc3nc2-1` (stereo not drawn), the “activity change, negative = cytotoxicity” value is 0.438% (inactive).
As for `Cc1ccc(/C=C2\C(=O)NC(=S)N(c3ccccc3F)C2=O)s1`, the Potency was 8.91 µM (active).
`COc1ccc(CCNCc2ccc(F)cc2)cc1OC`: the “activity change, negative = cytotoxicity” value is -5.15% (inactive).
Turning to `CSCCC(c1nnnn1-c1c(C)cccc1C)N1CCC2(CC1)C(=O)NCN2c1ccccc1` (stereo not drawn), the Potency was 31.6 µM (active).
Take `CN1C2CCC1/C(=C/c1ccccn1)C(=O)/C2=C\c1ccccn1`: the Potency is 1.26 µM (active).
As to `COc1ccc(N=Cc2c(O)n(-c3ccc(C)cc3)c(=O)[nH]c2=O)cc1`, the “activity change, negative = cytotoxicity” value is 0.886% [at 57.5 µM] (inactive).
For the compound `N#Cc1c(Br)n(C2OC(CO)C(O)C2O)c2ncnc(N)c12` (stereo not drawn), the “activity change, negative = cytotoxicity” value was -19.5% (inactive).
As for `CC[C@@]1(O)C(=O)OCc2c1cc1n(c2=O)Cc2cc3c(NC(=O)CN)cccc3nc2-1`, the “activity change, negative = cytotoxicity” value was 11.8% (inactive).
The same measure, in the same setting: the figure for `CC(=NCCc1c[nH]c2ccccc12)c1c(O)n(Cc2ccccc2)c(=O)[nH]c1=O` is -15% [at 57.5 µM] (inactive); for `CC(C)CCNC(=O)c1c(N)n(Cc2ccc3c(c2)OCO3)c2nc3ccccc3nc12` it is -11.5% [at 57.5 µM] (inactive).
As to `CC(C)(C)n1nnnc1C(CCc1ccccc1)N1CCC(n2c(=O)[nH]c3ccccc32)CC1` (stereo not drawn), the Potency was 22.4 µM (active).
On the same count and under the same terms, the figure for `O=[N+]([O-])c1oc2ccc3ccccc3c2c1CCO` is 28.2 µM (active).
As to `Cc1c2ccncc2c(C)c2c1[nH]c1ccccc12`, the Potency is 22.4 µM (active).
`O=C1NC(=O)N(CCc2ccc(F)cc2)C(=O)/C1=C/C=C/c1ccccc1`: the Potency is 11.2 µM (active).
`N#Cc1cn(C2OC(CO)C(O)C2O)c2ncnc(N)c12` (stereo not drawn): the “activity change, negative = cytotoxicity” value was -24.1% (inactive).
For `CCC(C)N1C(=O)/C(=C\c2cnc(N(C)C)nc2)C(=O)NC1=S` (stereo not drawn), the “activity change, negative = cytotoxicity” value was -15.9% [at 57.5 µM] (inactive).
As to `COC(=O)C(O)(c1ccc(NC(=S)NC(=O)c2ccc(Cl)cc2Cl)c(C)c1)C(F)(F)F` (stereo not drawn), the “activity change, negative = cytotoxicity” value is -15.9% (inactive).
`C1=NCCc2c1[nH]c1ccccc21`: the “activity change, negative = cytotoxicity” value is -16.8% (inactive).
With `Cc1cccc(-n2c(/C=C/c3ccc([N+](=O)[O-])o3)nc3ccccc3c2=O)c1`, the Potency is 7.08 µM (active).

The values are drawn from PubChem BioAssay AID1745850 (National Center for Advancing Translational Sciences (NCATS), 2022).
